Compound activity (PubChem BioAssay)
This is a sample that favours compounds with a hit; in the whole collection about 3.3% have one here.
HCV inhibitor = qHTS Assay for Inhibitors of Hepatitis C Virus (HCV) | Huh7.5.1 HCVcc-Cre infection, luciferase reporter, 44 h | Potency, µM (series often up to 41.8 µM), inactives show top-dose activity change, negative = inhibition, hits mostly inhibitors | actives 3.4% (n = 340,000) | AID 651820, 2012; note: % is set by controls: 0 for no effect and ±100 for the full control effect
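Seed cells (1,000/well) for 4 h; treat with compound and infect with HCVcc-Cre, moi about 0.5. Incubate 44 h, then detect luciferase activity.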
Vaccinia mCherry = qHTS for Stage-Specific Inhibitors of Vaccinia Orthopoxvirus: mCherry Reporter Primary qHTS; Vaccinia virus mCherry reporter infection, fluorescence; Potency, µM (highest dose often 36.5 µM), inactives show top-dose activity change, negative = inhibition, usual class: inhibitors; actives 0.63% (n = 310,000); calls by dose curve; tested in A549 cells; note: % is set by controls: 0 for no effect and ±100 for the full control effect; nearly all actives have a fitted effect of over 35% in size
Vaccinia Venus = qHTS for Stage-Specific Inhibitors of Vaccinia Orthopoxvirus: Venus Reporter Primary qHTS; Vaccinia virus Venus reporter expression, fluorescence; Potency, µM (titrated, usually from 36.5 µM), without a hit: at the top dose activity change, negative = inhibition, most hits filed as inhibitors; actives 0.46% (n = 330,000); calls by dose curve; tested in A549 cells; note: % is set by controls: 0 for no effect and ±100 for the full control effect; nearly all actives have a fitted effect of over 30% in size
HCV confirm = qHTS Assay for Inhibitors of Hepatitis C Virus (HCV): Confirmation Assay for Cherry-picked Compounds. AID 720575, 2013. Potency, µM (doses to about 41.8 µM), without a hit: at the top dose activity, negative = inhibition, usual class: inhibitors. shares compounds with HCV inhibitor. actives 78% (n = 640). HCVcc-Cre infectious virus cell assay, luciferase, inhibition; note: nearly all actives have a fitted effect of over 80% in size
HCV host tox = qHTS Assay for Inhibitors of Hepatitis C Virus (HCV): Cytotoxicity Counterscreen for Cherry-picked Compounds; HCV host cell line cytotoxicity counterscreen; actives 22% (n = 640); Potency, µM (top dose mostly 41.8 µM), inactives show top-dose activity change, negative = cytotoxicity, hits mostly inhibitors; shares compounds with HCV inhibitor;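 note: 44 h compound exposure; % is set by controls: 0 for no effect and ±100 for the full control effect; nearly all actives have a fitted effect of over 55% in size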
* hit, by the source's call; [ ] = another dose, or the depositor's remark. Unless noted, calls come from the whole dose curve; as a rule, active = well fitted curve in the direction sought with a large enough effect; inconclusive = small, poorly fitted or top-dose-only effect, or another doubt; inactive = no such curve, though single readings can be large; an effect the other way counts as inactive or inconclusive. Potency is the fitted concentration of half-maximal effect.

Results for O=C1COc2cc(S(=O)(=O)NCc3ccco3)c(Cl)cc2N1 ?
Vaccinia mCherry: -10%; Vaccinia Venus: -2%

What do the screens show for `COc1ccc(Cn2nnnc2CN(Cc2cc3cccc(C)c3[nH]c2=O)C2CCCC2)cc1`?
HCV inhibitor: inconclusive; Vaccinia mCherry: -10%; Vaccinia Venus: -12%

What do the screens show for `CCc1ccc2[nH]c(=O)c(CN(Cc3ccccc3OC)Cc3nnnn3Cc3ccco3)cc2c1`?
HCV inhibitor: 8.9µM*; Vaccinia Venus: 28µM*; HCV confirm: 25µM*; HCV host tox: 44%

How did Cc1cccn2c(=O)c3cc(C#N)c(=O)n(-c4nnc(SCc5ccc(Cl)cc5)s4)c3nc12 do in these assays?
Vaccinia mCherry: -12%; Vaccinia Venus: 0%

How did Cc1ccc(-c2csc3ncnc(SCC(=O)O)c23)cc1 do in these assays?
HCV inhibitor: -7%; Vaccinia mCherry: inactive; Vaccinia Venus: 11%

How did COc1ccccc1CN1CCOc2ccc(CN3CCCCC3CO)cc2C1 (stereo not given) do in these assays?
Vaccinia mCherry: -24%; Vaccinia Venus: -26%

How did Nc1ccc(C=O)cc1 do in these assays?
Vaccinia mCherry: -3%; Vaccinia Venus: -11%

How did CCOC(=O)C1(CCOc2ccccc2)CCN(Cc2ccc(CO)o2)CC1 do in these assays?
HCV inhibitor: inconclusive; Vaccinia mCherry: inactive; Vaccinia Venus: -10%

Results for COc1ccc(S(=O)(=O)N(C)C)cc1NC(=O)C1CCN(c2ncnc3sc(C)c(C)c23)CC1 ?
HCV inhibitor: 8.9µM*; HCV confirm: 8.9µM*; HCV host tox: inconclusive

How did COc1cc(CNCCN2CCOCC2)ccc1OCc1ccccc1Cl do in these assays?
HCV inhibitor: inconclusive; Vaccinia mCherry: -12%[1.46 µM]; Vaccinia Venus: -15%

Results for Cc1cc(C)nc(/N=C(\N)Nc2ccc(CC(=O)OC(C)C)cc2)n1 ?
HCV inhibitor: 3.5µM*; Vaccinia mCherry: inconclusive; Vaccinia Venus: inconclusive; HCV confirm: 2.8µM*; HCV host tox: -93%

How did CCOC(=O)c1c(-c2ccccc2)oc2ccc(O)cc12 do in these assays?
HCV inhibitor: 2.8µM*; HCV confirm: 14µM*; HCV host tox: -30%

How did CCOc1cc(S(=O)(=O)Nc2ccc(CC)cc2)ccc1Cl do in these assays?
HCV inhibitor: -1%

What do the screens show for `CCn1c2c(c(=O)n3ncc(C(=O)Nc4cccc(Cl)c4C)c13)CN(Cc1ccc(OC)cc1)CC2`?
Vaccinia mCherry: -14%[7.34 µM]; Vaccinia Venus: -6%

Results for O=C(CCC1CCCC1)NNC(=O)c1ccccc1O ?
HCV inhibitor: 5%; Vaccinia mCherry: -17%; Vaccinia Venus: -12%

How did O=C(COC(=O)c1n[nH]c2ccccc12)Nc1cccc(S(=O)(=O)N2CCOCC2)c1 do in these assays?
HCV inhibitor: -18%; Vaccinia mCherry: -24%; Vaccinia Venus: -17%

What do the screens show for `Cc1c(NC(C)c2ccccc2O)c(=O)n(-c2ccccc2)n1C` (stereo not given)?
HCV inhibitor: 10%

Results for COc1cccc(S(=O)(=O)Nc2ccc(C(=O)Nc3ccncc3)cc2)c1 ?
HCV inhibitor: -11%; Vaccinia mCherry: -18%; Vaccinia Venus: -30%

What do the screens show for `CN(C)c1nc(OCCNC(=O)Nc2ccccc2)nc(N2CCOCC2)n1`?
HCV inhibitor: inconclusive; Vaccinia mCherry: -11%; Vaccinia Venus: -21%

How did O=C(Nc1nc(-c2ccc(Cl)s2)cs1)c1ccncc1 do in these assays?
HCV inhibitor: inconclusive; Vaccinia mCherry: -8%; Vaccinia Venus: -6%; HCV confirm: 6.3µM*; HCV host tox: inconclusive

Results for CCCn1c(=NC(=O)c2ccco2)c(C(=O)OCC)cc2c(=O)n3ccccc3nc21 ?
HCV inhibitor: inconclusive; Vaccinia mCherry: -20%; Vaccinia Venus: -9%; HCV confirm: inconclusive; HCV host tox: 21%

How did CC(C)Oc1ccccc1/C=N/NC(=O)c1ccc(F)cc1 do in these assays?
HCV inhibitor: 7.9µM*; Vaccinia mCherry: -13%; Vaccinia Venus: -9%; HCV confirm: inconclusive; HCV host tox: -10%

What do the screens show for `CCOc1ccc(N2CC(NC(=O)c3ccc(Cl)cc3)CC2=O)cc1` (stereo not given)?
Vaccinia mCherry: 4%; Vaccinia Venus: -1%

How did O=C(Nc1nc2cc3c(cc2s1)OCCO3)C1CCCCC1 do in these assays?
HCV inhibitor: inconclusive; Vaccinia mCherry: inconclusive; Vaccinia Venus: -26%

What do the screens show for `COc1ccc(OC)c(NC(=O)c2ccccc2SC)c1`?
HCV inhibitor: 8.9µM*; HCV confirm: inconclusive; HCV host tox: -13%

What do the screens show for `CCN(CC)C(=O)CSc1nc2cc3c(cc2c(=O)n1Cc1ccc(OC)cc1)OCO3`?
HCV inhibitor: inconclusive; Vaccinia mCherry: -6%; Vaccinia Venus: 2%; HCV confirm: 5.6µM*; HCV host tox: 12%

How did Cc1ccccc1C(=O)Nc1ccc(N2CCN(C(=O)c3ccco3)CC2)cc1 do in these assays?
HCV inhibitor: -11%; Vaccinia mCherry: -4%; Vaccinia Venus: -15%

How did CC1CCc2c(sc(NC(=O)c3cccn3C)c2C(N)=O)C1 (stereo not given) do in these assays?
HCV inhibitor: inconclusive; Vaccinia mCherry: -20%; Vaccinia Venus: -20%

What do the screens show for `Cc1cc2c(cc1C)N(C(=O)CSC1=NCCS1)C(C)(C)c1ssc(=S)c1-2`?
HCV inhibitor: inconclusive; Vaccinia mCherry: -21%; Vaccinia Venus: -10%

How did CC(C)Cn1c(N)c(C(=O)COC(=O)c2ccccc2Cl)c(=O)n(C)c1=O do in these assays?
HCV inhibitor: inconclusive; Vaccinia mCherry: 0%; Vaccinia Venus: -18%

Results for COc1ccccc1CN1CC(C(=O)N(C)CCc2nc3ccc(F)cc3[nH]2)CCC1=O (stereo not given) ?
HCV inhibitor: 9%

How did CC(=O)N1N=C(c2ccco2)CC1c1ccco1 (stereo not given) do in these assays?
HCV inhibitor: -15%; Vaccinia mCherry: -13%; Vaccinia Venus: -8%

Results for Clc1cccc(-c2cc3nc4c(c(N5CCOCC5)n3n2)CCCC4)c1 ?
HCV inhibitor: inconclusive; Vaccinia mCherry: inconclusive; Vaccinia Venus: -26%; HCV confirm: 14µM*; HCV host tox: -11%

What do the screens show for `OC(c1cc(-c2ccc(C(F)(F)F)cc2)nc(C(F)(F)F)c1)C1CCCCN1` (stereo not given)?
HCV inhibitor: 5µM*; Vaccinia mCherry: inconclusive; Vaccinia Venus: 11µM*; HCV confirm: 14µM*; HCV host tox: inconclusive

How did Cc1nc(NC(=O)C2CC2)sc1C(=O)Nc1cccc(Cl)c1 do in these assays?
HCV inhibitor: -14%; Vaccinia mCherry: inactive; Vaccinia Venus: -21%

How did Cc1[nH]c2ccccc2c1N=Nc1ccc(F)cc1 do in these assays?
HCV inhibitor: inconclusive; Vaccinia mCherry: -21%; Vaccinia Venus: -21%
